Laboratory results: ChEMBL document CHEMBL3988442, “University of Dundee, Small-Polar-MMV Screening Library” (2021)
Screen size: about 48,000 compounds; about 13,000 (27%) showed an effect of 50% or more. This is one part of the list.

Test system: Wolbachia pipientis
Assay: Anti-Wolbachia Cell-Based Screen
Format: functional
Design: scale not given: in the data most compounds retested in dose-response had high values
Settings: 5 µM

Compound	Percent Effect [%]
COc1ccc(NCc2c[nH]nc2-c2cccnc2)cc1	-7.559
CNC(=O)C1(c2cnccn2)CCCN1C(=O)c1ccccn1 (stereo unspecified)	81.35
CSc1sc(NC(=O)Cc2c(C)nc(C)[nH]c2=O)nc1C	-3.918
CC(=O)NCCNC(=O)c1cnc2c(c1)nc(-c1ccccc1Cl)n2C	-9.781
Cc1cnc(C(=O)N2CCCC(Cn3cc(C4CC4)nn3)C2)cn1 (stereo unspecified)	1.892
Cc1nn(C)c(Oc2ccc(Cl)cc2)c1CN1CCC(CN)C1 (stereo unspecified)	-7.014
CN(C)C[C@H]1C[C@@H]2CN(C(=O)c3ccno3)C[C@@H]2O1.O=C(O)C(F)(F)F	-9.995
Cc1cnccc1Cn1ccnc1C1CCOC1 (stereo unspecified)	-17.66
Cc1nc(CNC(=O)Nc2ccc(N(C)C)nc2)sc1C	-4.03
O=C(Nc1cccc(F)c1)N1CCN(Cc2noc(C3CC3)n2)CC1	-10.54
CC1CN(C(=O)c2cc(=O)[nH]c3ccc(F)cc23)CCO1 (stereo unspecified)	4.129
Cc1ccc(Oc2c(F)cccc2OC[C@@H](N)CC(C)C)cc1	105.2
COc1cccc(N2CCN(Cc3ccc4[nH]ccc4c3)CC2=O)c1	81.94
CCc1cnc(N)nc1NCCn1cc(Cl)cn1	-1.568
CCn1cc(CN2CCC(c3ccncc3)CC2)cc1C#N	18.43
CN1CCC(c2[nH]ncc2S(C)(=O)=O)CC1	125.9
CN(C)CC1(O)CCN(S(=O)(=O)c2cccc(F)c2)C1 (stereo unspecified)	142.4
COC[C@H]1CC[C@H]2[C@H](CCN2S(=O)(=O)Cc2ccccc2)O1	-8.908
CCc1ccc(CN2CCN(c3cccc(OC)c3)C(=O)C2)nc1	111.5
Cc1ccc2nc(C)c(C)c(C(=O)NCCCn3cnnc3)c2c1	-1.384
CS(=O)(=O)N1CC[C@H](c2nc3ccc(C(F)(F)F)cc3[nH]2)C1	11.72
CC(C)OC(=O)N1C[C@H]2CC[C@@H]1CN(C(=O)c1ccccn1)C2	1.179
CCC(CC)CN1C[C@@H]2OCCN(Cc3cnn(C)c3)[C@@H]2C1	-7.114
CCc1cnc(C)nc1NCC(O)CN1CCCCCC1 (stereo unspecified)	-1.473
CC(=O)Nc1ccc(OCc2noc(C(=O)N3CCCCC3)n2)cc1	122.5
Cc1ccc(N2CC3(COCCN(Cc4cccnc4)C3)OCC2=O)s1.O=C(O)C(F)(F)F.O=C(O)C(F)(F)F (stereo unspecified)	6.598

Compound	Percent Effect [%]
CN(C)CCn1c(=O)n(C)c(=O)c2ccccc21.Cl	110
CC(C)Nc1ncnc2c1CCN(C(=O)NCc1cccnc1)CC2.O=C(O)C(F)(F)F	-1.871
COCCO[C@H]1CCN(c2cc(OC)ncn2)[C@H]1Cc1cccnc1.O=C(O)C(F)(F)F	-7.888
CN(CC(F)(F)F)C(=O)c1ccc(F)c(NS(C)(=O)=O)c1	-3.424
CO[C@@H](C(=O)NC1CCOCC1)c1ccccc1	-10.4
CC(C)COC(C)C(=O)N1CCC(C)CC1 (stereo unspecified)	-15.15
CN1[C@H]2CC[C@@H]1CN(C(=O)CCc1csc(N)n1)CC2	2.348
O=C(NC1CC1)c1ccc(SCc2cscn2)cc1	-37.4
COc1ccc(OC)c2c(C)cc(N(C)Cc3cc(C)on3)nc12	-2.431
N#Cc1cc(F)c(NCCc2ccc(S(N)(=O)=O)cc2)c(F)c1	2.812
O=C(O)C(F)(F)F.O=c1cc(CNS(=O)(=O)C2CC2)nc2n1CCCN(CC1CC1)C2	107
Cc1cc(-c2ccc(=O)n(CCNC(=O)C3CC3)n2)c(C)o1	72.81
CCc1nc(C2CCCN2Cc2nc(Cc3ccccc3)no2)no1 (stereo unspecified)	-2.634
Nc1cnc(-c2cccc3ccnn23)cn1	-6.103
O=C1CC(c2cccs2)c2snc(C(=O)O)c2N1 (stereo unspecified)	12.4
O=C(NCc1ccco1)[C@@]12CCO[C@@H]1CCN(CC1CCOCC1)C2.O=C(O)C(F)(F)F	-4.272
COc1ccc(C(=O)N2CCOC(Cc3cccc(C(F)(F)F)c3)C2)o1 (stereo unspecified)	-4.741
CC(C)(C)c1ccc(-c2n[nH]c3c2CN(CC2CCOC2)CC3)cc1 (stereo unspecified)	5.17
CN1CCC(CNC(=O)c2ccc3cccc(Cl)c3n2)C1 (stereo unspecified)	16.58
O=C(CCn1ccccc1=O)Nc1ccc(I)cc1	-0.04239
Cc1cc(=O)n(CC(=O)NC(C)C)c(Nc2ccc(F)c(C)c2)n1	119.3
O=C(c1cscn1)N1CC[C@@H]2[C@@H]1CCN2c1ccccn1	-2.894
COc1cccc([C@@]2(O)CC[C@@H]3CN(C(=O)c4cn(C)nc4C)C[C@@H]32)c1	91.14
COCC1N(C(=O)c2ccco2)[C@H]2CC[C@]1(O)CC2 (stereo partly specified)	106.6
OCC1CCCCN1c1ccc(-c2nc(-c3ccccc3F)no2)cn1 (stereo unspecified)	1.745
CCS(=O)(=O)NCC1OCCc2cn(CCOC)nc21 (stereo unspecified)	-0.9126

Compound	Percent Effect [%]
Cc1cc(CN(CCO)c2ccc(Br)cc2)on1	-2.085
CCOc1ncccc1CNC(=O)N1CCCC1c1cccs1 (stereo unspecified)	-31.15
Cc1cnc(CN2CCOC(CNc3cccnn3)C2)cn1 (stereo unspecified)	0.4879
CCOC(=O)NC(C(=O)NCc1ccc(N2CCCCC2)nc1)C(C)C (stereo unspecified)	2.776
O=C(NC1CCCCC1)N1CCn2c(nnc2C2CCCN2)C1 (stereo unspecified)	120.9
COC(=O)CCN(CC1CCCO1)C(=O)CCc1ccc(OC)cc1 (stereo unspecified)	-1.307
Cc1cc(CN2CCOC(CN(C)C)C2)no1 (stereo unspecified)	-11.72
Cn1cc(C(=O)Nc2cccc(Oc3ccncc3)c2)ccc1=O	-26.42
COCC(=O)N1CCc2c(nnn2C)C1COCCN1CCCC1.O=C(O)C(F)(F)F (stereo unspecified)	-0.9958
Cc1nc(C)n(C2CCCN(C(=O)c3cccnc3NC(C)C)C2)n1 (stereo unspecified)	-8.043
CS(=O)(=O)CCC(=O)N(CCc1cccc(F)c1)C1CC1	102.1
CN(C)c1cc(CNC(=O)c2cn(-c3ccc(F)cc3)nn2)ccn1	-3.053
Cc1cc(-c2cc(F)ccc2C(=O)O)nc(C2CCCCN2C(C)C)n1 (stereo unspecified)	125.8
CS(=O)(=O)c1ccc2c(c1)nc1n2[C@@H](CNCc2cccnc2)COC1	6.164
CCc1noc(C2CCCCN2C(=O)c2ccoc2C)n1 (stereo unspecified)	16.06
CC(C)CN1CCc2[nH]cnc2C12CCN(C(=O)c1cc[nH]n1)CC2	-17.95
N[C@H]1CCCN(C(=O)c2cnc(COc3ccccc3)nc2O)C1	-11.28
O=C(NCC1CCCO1)c1nc2c(s1)CCCN2CC1CC1 (stereo unspecified)	97.2
CN(C)c1nc2n(c(=O)n1)CCN2C(=O)Nc1ccccc1	0.604
c1ccc(Cc2nc(C3CC3)nn2-c2ccc3c(c2)OCCO3)nc1	5.106
Cc1cnn(CCC(=O)N2CCN(c3nc(C)cs3)CC2)c1	-7.951
CC(=O)N1CCNCC1c1cccc(C(=O)N(C)C)c1 (stereo unspecified)	-10.2
COc1ccc2c(c1)OCC(Cc1ccc(N(C)C)nc1)C2 (stereo unspecified)	-17.41
CN1CCN(C(=O)[C@H]2C[C@@H]3CCN(c4ncc(F)cn4)C[C@@H]3O2)CC1.O=C(O)C(F)(F)F	-9.48
CC(=O)NCC(=O)N1CCC2(CC1)NC(=O)CC2c1cccnc1.O=C(O)C(F)(F)F (stereo unspecified)	7.13
CC(C)NC(=O)N1CCCC2(CCCCN2)C1 (stereo unspecified)	-45.21

Compound	Percent Effect [%]
Cc1cc(NC(=O)Cn2ccc(-c3ccc4c(c3)OCO4)n2)n(C)n1	140.3
Cc1cnc(N2CCOC3(CCCN(C(=O)C(C)C)C3)C2)nc1 (stereo unspecified)	-6.845
Cc1csc(C2CCCCN2C(=O)c2cc(C3CC3)[nH]n2)n1 (stereo unspecified)	105.1
CNC(=O)c1sc(C2CCCC2)nc1C	1.771
Cn1cc(CNC2CC3(CCN(S(C)(=O)=O)CC3)c3ccccc32)cn1.O=C(O)C(F)(F)F (stereo unspecified)	94.6
CCS(=O)(=O)N1CCN(C(C)c2ncc(-c3ccccc3)o2)CC1 (stereo unspecified)	106.9
Cc1ccc(-c2csc3c(=O)[nH]c(N4CCCC(C(=O)O)C4)nc23)cc1 (stereo unspecified)	13.24
Cc1ccn(CC(=O)Nc2cc(-c3ccncc3)[nH]n2)n1	-0.1185
Cc1ccc(C)c(Oc2ccc(CNC(=O)C3CCC(=O)N3)cn2)c1 (stereo unspecified)	-2.356
CC(C)c1ccc(OCCC(=O)N(C)CC(=O)N(C)C)cc1	-12.7
Cc1noc(C2CCC3(CCN(C(=O)C4=CCCCC4)CC3)O2)n1 (stereo unspecified)	-12.42
CC1CCCN(Cc2c(C3CCOCC3)[nH]c3ncccc23)C1 (stereo unspecified)	-13.09
COc1cccc(C2CC(=O)Nc3c2c(=O)n(C)c2ncnn32)c1 (stereo unspecified)	109.5
Cl.O=S(=O)(c1ccc(Cl)cc1)N1CCc2nc(C3CCNCC3)ncc2C1	112
CCOc1cccc(CCNC(=O)Cc2ccccc2O)n1	-26.19
O=C(NCc1nnnn1-c1ccccc1)c1ccc(C2CCCO2)s1 (stereo unspecified)	107.3
COCC(=O)N[C@H](C)c1c(-c2ccc(Cl)cc2)noc1C(=O)O	-3.12
CCOCC(=O)N1C[C@@H]2COC[C@H](c3nc(C)no3)[C@@H]2C1	1.076
CCCn1nc(C)c(-c2cncn2CCN(C)C2CCCC2)c1C.Cl	99.02
CC(=O)NC1CCN(c2ncnc3c2c(C)nn3C)C1 (stereo unspecified)	-10.72
Cc1csc(C(C#N)C(=O)NCc2ccccc2)n1 (stereo unspecified)	0.1394
COc1ncnc(N)c1CNCc1ccccc1-n1cccn1	108.1
CS(=O)(=O)C1CCN(S(=O)(=O)Cc2cccc(F)c2)CC1	-8.016
